This is one part of the list. The source made the active and inactive calls.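 The calls were made as follows: active = fluorescence response below 15%; inactive = the rest.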
Test: DHE quenching or ROS scavenging interference in aged yeast, artefact control for yeast caloric restriction mimetic project, S. cerevisiae BY4741, flow cytometry (AID 435000);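 also: percent of the mean fluorescence averaged over all compound wells on the plate; lower means stronger quenching of DHE signal or ROS scavenging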
Details: at 10 µM, active compounds read low

Fluorescence response, inactive:
O=[N+]([O-])c1ccc2c(c1)Nc1nc3ccccc3nc1N2 92.7%, O=C(O)C1CCCN1S(=O)(=O)c1ccc(Br)cc1 (stereo unspecified) 90.2%, COc1ccc(C)cc1S(=O)(=O)Nc1cccc(Cl)c1Cl 102%, CC(=O)NC1=NN(C(C)=O)C(C)(CCS(=O)(=O)c2ccc(Cl)c(Cl)c2)S1 (stereo unspecified) 112%, O=C(CN1CCN(c2ccccn2)CC1)Nc1ccc(Br)cc1 97%, Cc1cc(C(F)F)n2nc(C(=O)Nc3ccc(S(=O)(=O)NC45CC6CC(CC(C6)C4)C5)cc3)nc2n1 104%, Cc1ccccc1NC(=O)NCC1CCN(Cc2cccc(Cl)c2)CC1 101%, COc1cc(-c2nnn(CC(=O)NCc3ccccc3)n2)cc(OC)c1OC 99.2%, COc1cc(NC(=O)CSc2ccc(-c3cccnc3)nn2)cc(OC)c1 123%, CCn1c2ccccc2c2cc(NC(=O)CNC)ccc21 112%, O=C(CSCc1ccccc1)Nc1ccccc1 111%, CCn1c2ccccc2c2cc(CC(N)=O)ccc21 105%, CN1CCN(c2cc3c(cc2F)c(=O)c(C(=O)O)cn3CCF)CC1 100%, O=C(Nc1ccc(Br)cn1)c1ccc([N+](=O)[O-])cc1Cl 94%, Cc1ccc(-c2nnc(Nc3ccc(C(=O)N(C)C)cc3)c3ccccc23)cc1S(N)(=O)=O 113%, CCCC(C)C(=O)OCC(=O)Nc1c(Br)cc(C)cc1Br (stereo unspecified) 89.1%

— PubChem BioAssay AID435000 (NMMLSC, 2010)
